For 108 molecules, inhibition results are on record in PubChem BioAssay AID651664 (NMMLSC, 2012).

Usually inhibition stands for the relative decrease from the control value, in per cent.

Screen size: about 1,800 compounds; fewer than 10 were called active.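 The calls were made as follows: active = inhibition of granule release above a set limit; inactive = the rest.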 Not all results are given here.

The nature of the experiment: LAMP-1 surface externalization blockers in TALL-104 cells – cell-based, flow cytometry, validation set (AID 651664). The conditions noted are these: TALL-104 LAMP-1 externalization, at 15.2 µM, active compounds read high, stimulated with thapsigargin and PMA.
As for `Cc1nn2c(N)c(C#N)cnc2c1-c1ccc(Cl)cc1`, the inhibition is 2.5% (inactive). With `C/C(=N/OC(=O)c1ccc(F)cc1)c1ccc(C)cc1`, the inhibition is 0.7% (inactive).

As for `O=c1cc(N2CCc3ccccc3C2)[nH]c(=O)n1C1CCCCC1`, the inhibition was 8.4% (inactive).

For `CC(=O)COc1ncn(-c2ccccc2)n1`, the inhibition is 0.2% (inactive).

For the molecule `N#CC1=C(N)N(c2ccc(Oc3ccccc3)cc2)C(=O)C1`, the inhibition was 1.8% (inactive). As for `CCOC(=O)c1[nH]c(C)c(/C(O)=C2\C(=O)C(=O)N(CCN(C)C)C2c2ccncc2)c1C` (stereo not drawn), the inhibition was 4% (inactive). For `COc1ccccc1NC(=O)CC1COc2ccccc2O1` (stereo not drawn) the value was -0.3% (inactive); for `Cc1ccc(NC(=O)/C(=C\C=C\c2ccccc2)NC(=O)c2ccccc2)cc1`, -0.3% (inactive). With `COc1cc(OC)cc(C(=O)Nc2nc3ccccc3[nH]2)c1`, the inhibition is -1% (inactive). As to `c1nnnn1C12CC3CC(CC(C3)C1)C2`, the inhibition is 3.1% (inactive). The figure for `Cc1cccc(N2CCN(CC(=O)Nc3ccc(-n4cnnn4)cc3)CC2)c1C` is -0.6% (inactive); for `COc1ccc(CCNC(=O)c2ccccc2NC(=O)c2ccco2)cc1OC` it is -1.7% (inactive). Turning to `Fc1ccc(C2=Nn3c(Cc4ccccc4F)nnc3SC2)cc1`, the inhibition is 1.3% (inactive). For `COc1ccc(S(=O)(=O)N(C)CC(=O)Nc2ccccc2C(F)(F)F)cc1OC` the value was -1.6% (inactive); for `COCCN1CN(S(=O)(=O)c2ccc(Cl)cc2)c2nc3ccccc3nc21`, -1.9% (inactive).

Take `O=C(Nc1ccccc1)N1CCN(c2ccccn2)CC1`: the inhibition is -1.4% (inactive). With `O=C(/C=C/c1ccc([N+](=O)[O-])cc1)NCC1CCCO1` (stereo not drawn), the inhibition is -0.8% (inactive). With `O=C(COc1ccc(F)cc1)c1ccc2c(c1)CCCC2`, the inhibition was -2.8% (inactive). As for `Cc1ccc(C(=O)NC(=S)Nc2ccc(-c3cc4ccccc4oc3=O)cc2)c(C)c1`, the inhibition was -0.7% (inactive). Turning to `CCCCN(CCCC)C(=S)N/N=C/c1c(C)[nH]n(-c2ccccc2)c1=O`, the inhibition was -0.4% (inactive). For the molecule `O=C1c2ccccc2-c2c1nc1c([n+]2[O-])CCCC1`, the inhibition is -5.1% (inactive).

Turning to `O=C(COc1ccccc1O)N1CCN(C(=O)c2ccco2)CC1`, the inhibition is 0.9% (inactive). The figure for `O=C(c1ccc(S(=O)(=O)N2CCCCCC2)cc1)N1CCC(CN2C(=O)c3cccc4cccc(c34)C2=O)CC1` is 0.6% (inactive); for `NC(=O)NC(=O)CSc1nc(-c2ccccc2)c(-c2ccccc2)n1CC1CCCO1` (stereo not drawn) it is 3.8% (inactive). For `Clc1ccc(/C=N/NC(=Nc2ccccc2)c2ccccn2)c(Cl)c1` the value was 1.5% (inactive); for `CCC(C)N=CC1=C(O)CC(c2ccccc2)CC1=O` (stereo not drawn), -2.1% (inactive). The figure for `Cn1cnnc1Sc1cc(N2CCN(S(=O)(=O)c3ccc(Cl)c(Cl)c3)CC2)ccc1[N+](=O)[O-]` is 0.3% (inactive); for `Cc1snc(S(=O)(=O)/C(C#N)=N/Nc2cccc(C(F)(F)F)c2)c1C#N` it is 5.6% (inactive). Consider `O=C(/C=N/O)Nc1ccc(F)cc1`, for which the inhibition is -2.8% (inactive). The figure for `CSCC[C@H](NC(=O)NCCC1=CCCCC1)C(=O)O` is 1.1% (inactive).

As for `CC12Cc3ccc4ccccc4c3C=C1C[N+](C)(C)C2` (stereo not drawn), the inhibition is -0.3% (inactive). For the molecule `COC(=O)CN1C(=O)CSc2ncccc21`, the inhibition is 0.6% (inactive).

For the molecule `Cc1csc(NC(=O)Cc2coc3cc(C)c(C(C)C)cc23)n1`, the inhibition is -2.3% (inactive). Consider `O=C(O)CCCCCNC(=O)Nc1ccc2c(c1)OCCO2`, for which the inhibition was -3.4% (inactive).

As to `COP(C)(=O)c1c(C)nn(-c2ccccc2)c1C` (stereo not drawn), the inhibition was -2.1% (inactive). Regarding `CCCCSC(=S)N(C)C1CCS(=O)(=O)C1` (stereo not drawn), the inhibition was -0.4% (inactive). For the molecule `N/C(=N\OC(=O)c1cccc(Br)c1)c1ccc(Br)cc1`, the inhibition was 57.6% (active). The figure for `Clc1ccccc1C1SCC2Nc3ccccc3CN21` (stereo not drawn) is 0.1% (inactive). Consider `Cc1cc(NC(=O)c2cccc3ccccc23)cc(C)c1OCC(=O)N1CCOCC1`, for which the inhibition is -2.8% (inactive). For `CCN(CC)C(=O)CSc1nc2ccccc2c(=O)[nH]1`, the inhibition is 0.4% (inactive). In the case of `CCOc1ccc(CN(CCO)CCO)cc1[N+](=O)[O-]`, the inhibition is -2.2% (inactive).

On to `c1ccc2nc(-c3nc4ccccc4[nH]3)ccc2c1`, for which the inhibition is 0.9% (inactive).

With `Cc1nc2cc(S(=O)(=O)N3CCC(C(=O)O)CC3)ccc2n1C1CCCC1`, the inhibition is -3.7% (inactive).

For `NC(=S)N/N=C/c1ccc(-c2cccc([N+](=O)[O-])c2)o1`, the inhibition is 1.9% (inactive).

For `COCCCn1c(-c2ccccc2Cl)n[nH]c1=S`, the inhibition was 4.6% (inactive). For `Cc1ccccc1OCC(=O)Nc1cccc(NC(=O)c2ccco2)c1` the value was 1.8% (inactive). With `COC(=O)c1ccc(CN2CCN(Cc3ccc(C(=O)OC)o3)CC2)o1`, the inhibition is 2.2% (inactive).

On to `CCOc1cc(/C=N/n2cnnc2)cc(Br)c1O`, for which the inhibition was -0.7% (inactive). Consider `O=C(Oc1ccccc1)N1CCN(c2ccc(F)cc2)CC1`, for which the inhibition is 6.6% (inactive).

With `O=C(NCc1nc2ccccc2[nH]1)c1cc2ccccc2oc1=O`, the inhibition is 6.1% (inactive). For the molecule `Cc1cnc(NC(=O)c2ccc3c(c2)C(=O)N(Cc2ccco2)C3=O)s1`, the inhibition is -1.3% (inactive). The figure for `Clc1ccc(CON/C=N/c2ncnc3sccc23)cc1` is -1.5% (inactive). As for `CCc1ccc(Nc2ncccc2C#N)cc1`, the inhibition is 1.1% (inactive). Consider `O=C(NCC1CCCO1)/C(=C\c1ccco1)NC(=O)c1ccccc1` (stereo not drawn), for which the inhibition was -2.2% (inactive). For `CO/N=C/C(=N\Nc1ccc(OC)cc1)C(=O)c1ccc(OC)cc1` the value was 0.7% (inactive). For the molecule `C=C(C)CN1C(=O)C(O)(CC(=O)c2ccc3c(c2)OCCO3)c2ccccc21` (stereo not drawn), the inhibition is 1.5% (inactive). The figure for `CC1CCN(S(=O)(=O)c2ccc(F)c(C(=O)O)c2)CC1` is 3.9% (inactive); for `O=C(COC(=O)c1ccccc1)NCc1ccco1` it is -0.5% (inactive); for `N/C(=N\OC(=O)c1ccc(Cl)cc1Cl)c1ccc(Cl)cc1` it is 5.2% (inactive). Consider `O=C(NCc1ccc2c(c1)OCO2)c1cccc(F)c1`, for which the inhibition is 6.2% (inactive). In the case of `OCCSc1ncnc2c1oc1ccccc12`, the inhibition was -1.3% (inactive). Turning to `Cc1cccc(/C(N)=N/OC(=O)CCCN2C(=O)c3ccccc3C2=O)c1`, the inhibition is 1.9% (inactive). Take `Cc1nc(NCc2ccco2)c2oc3ccccc3c2n1`: the inhibition was -2.5% (inactive). Turning to `CSc1nc(-c2ccc(Cl)cc2)nn1C(=O)c1ccco1`, the inhibition is 7% (inactive).

In the case of `CCOC(=O)C1CCN(C(=O)CN(c2cc(OC)ccc2OC)S(=O)(=O)c2ccccc2)CC1`, the inhibition was -2.6% (inactive). For `O=C(CSc1nnc(CNc2ccc(F)cc2)n1-c1ccccc1)N1CCOCC1` the value was -4.6% (inactive); for `COc1cc(CC(=O)OCC(=O)c2ccc3c(c2)OCCO3)cc(OC)c1OC`, 0.6% (inactive); for `CC(C(=O)O)N1C(=O)CSc2ncccc21` (stereo not drawn), 2.4% (inactive). For `C=CCn1c(-c2ccco2)n[nH]c1=S` the value was -0.5% (inactive); for `CCOC(=O)C(C)On1c(-c2ccccc2)nc2ccc([N+](=O)[O-])cc21` (stereo not drawn), 4.1% (inactive); for `Cc1ccc(S(=O)(=O)N2CCN(C(=O)c3cc4c(C)nn(-c5ccccc5C)c4s3)CC2)cc1`, -1.8% (inactive). The figure for `Cc1ccccc1C1CC(c2ccccc2OC(F)F)Nc2ncnn21` (stereo not drawn) is -2.3% (inactive); for `CC1(C)Cc2c(sc3ncn4nc(-c5ccco5)nc4c23)CO1` it is -1.3% (inactive); for `CC1=NC(=O)C(N=Nc2ccccc2)N1c1ccccc1` (stereo not drawn) it is -2.8% (inactive). Regarding `Clc1ccc(-c2nnnn2-c2ccc(Cl)c(Cl)c2)cc1Cl`, the inhibition was -0.4% (inactive). Turning to `COC(=O)CN1C(=O)C(O)(CC(=O)c2ccc(C)o2)c2ccccc21` (stereo not drawn), the inhibition was -1.9% (inactive). `FC(F)(F)c1cccc(NC(=S)N2CCN(c3cccc(C(F)(F)F)c3)CC2)c1`: the inhibition is -4.7% (inactive).

With `COCCNc1nc2ccccc2nc1NS(=O)(=O)c1ccc(C)cc1C`, the inhibition was 2.3% (inactive).

For the molecule `CC(=O)N1CCc2cc(NS(=O)(=O)c3cccs3)ccc21`, the inhibition is -1.2% (inactive).

For the molecule `COc1ccc2c(c1OC)C(=O)N(c1cccc(C)c1)C2=O`, the inhibition was 1.1% (inactive). Turning to `COc1ccc(-c2cn[nH]c2N)cc1OC`, the inhibition was 2.5% (inactive). `O=C(/C=C/Nc1cccc(C(F)(F)F)c1)c1ccc(Oc2ncccn2)cc1`: the inhibition was -1% (inactive). For `CCOc1ccccc1NC(=O)c1ccc(S(=O)(=O)N2CCOCC2)cc1` the value was -1.3% (inactive); for `Nc1c(C(=O)NCC2CCCO2)sc(=S)n1-c1ccccc1` (stereo not drawn), 0.7% (inactive).

For the molecule `CCS(=O)(=O)N1CCCC(C(=O)NC2CCCCC2C)C1` (stereo not drawn), the inhibition was 0.3% (inactive). Regarding `Oc1ccccc1N=Nc1nc(-c2ccccc2)c(-c2ccccc2)[nH]1`, the inhibition is -2.4% (inactive).

`Fc1cc2nc(-c3ccncc3)[nH]c2cc1F`: the inhibition is -0.1% (inactive).

For the molecule `Cc1cc(C(=O)CSc2nc3ccc(Cl)cc3[nH]2)c(C)n1CC1CCCO1` (stereo not drawn), the inhibition is 1.6% (inactive). As to `CCOc1ccccc1N1CC(C(=O)Nc2nccs2)CC1=O` (stereo not drawn), the inhibition is -1.1% (inactive).

With `O=C(c1ccccc1)N(CCN1CCOCC1)C1(C(=O)Nc2ccccc2)CCCCC1`, the inhibition was 5.2% (inactive). As for `O=C(Nc1cc(C(F)(F)F)ccc1N1CCOCC1)c1cccnc1Cl`, the inhibition was -2.8% (inactive). The figure for `O=S(=O)(CCc1nc2ccccc2o1)c1ccc(Cl)c(Cl)c1` is -2.2% (inactive); for `Cc1cc2ccccc2nc1SCC(=O)N1c2ccccc2CC1C` (stereo not drawn) it is -0.9% (inactive); for `COC(=O)C1=CN(CCCN2CCCC2=O)C=C(C(=O)OC)C1c1ccccc1C(F)(F)F` it is 3.5% (inactive). In the case of `Cc1oc2nc(SCCCC(=O)NCCO)nc(N)c2c1C`, the inhibition is 2.7% (inactive). As to `CCN(CC)C(=O)CSc1ncnc2c1nnn2-c1ccc(OC)cc1`, the inhibition was -0.1% (inactive).

As for `CCn1c(-c2ccccc2)c[nH]c1=S`, the inhibition was -1.3% (inactive). Regarding `CCOC(=O)c1sc2nc(CC(=O)OC)nc(NCCN3CCOCC3)c2c1C`, the inhibition is -2.4% (inactive). With `CC1(C)Cc2c(C#N)c(SCc3ccccc3)nc(N3CCOCC3)c2CO1`, the inhibition is 1.1% (inactive). Take `COCCCNC(=O)C1CCC(=O)N1Cc1ccccc1Cl` (stereo not drawn): the inhibition was 0.7% (inactive). Turning to `CN1CCN(c2nc(-c3ccccc3)nc3c2oc2ccccc23)CC1`, the inhibition was 1.5% (inactive).

As to `CCC(C)NC(=O)CSc1nnc(-c2cc(-c3cccs3)nc3ccccc23)o1` (stereo not drawn), the inhibition is -1.3% (inactive). For `Cn1c(Cl)c(C(=O)Nc2ccccc2)c2ccccc21`, the inhibition was -1.3% (inactive).

Regarding `Cc1occc1C(=O)NC(C)CCc1ccccc1` (stereo not drawn), the inhibition is 6.4% (inactive). As for `COC(=O)c1ccc(CSc2nc3ccccc3c(=O)n2-c2ccccc2)o1`, the inhibition was -0.9% (inactive).

For `CCCCOCCCNC(=O)N[C@H](C(=O)OC)C(C)C`, the inhibition is -2.9% (inactive). Consider `COc1ccc(NC(=O)CSc2c(C)nn(-c3nnc(C)c(=O)[nH]3)c2C)cc1`, for which the inhibition is 0.5% (inactive). Regarding `N#Cc1c(-c2ccccc2)nc(-c2ccccc2)nc1N1CCOCC1`, the inhibition is -0.6% (inactive).
